About 7,900 targets were measured; listed, in parts, are those with a hit and a random draw of the rest. About 0.6% of all pairs of compound and target were hits. A number with no mark means an inactive call.
Legend:
Assay in all cases: log2 fold change, soluble protein after heating vs DMSO (PISA); higher = thermal stabilisation; K562 cells, 10 uM, 30 min; active = over 0.2 and 3.5 SD of the protein, either way, in both replicates (recomputed)
[1] = compound: CC1=C(C=C(C=C1)NC(=O)C2=CC(=CC=C2)C(C)(C)C#N)NC3=CC4=C(C=C3)N=CN(C4=O)C
How it was run: (§1)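 Soluble protein was quantified by TMTpro 16plex LC-MS/MS after channel sums were equalised. It was obtained as the supernatant after 21,000xg for 90 min from pooled aliquots of K562 cells (2×10^6 cells/mL, 10 μM compound, 30 min) heated for 3 min across 48°C-58°C and extracted in PBS with 0.5% NP-40 at 4°C. Thermal stability values are relative to control samples and come from duplicates. They are given as log2 fold changes.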

[2] = compound: CC1=C(C=C(C=C1)NC(=O)C2=CC(=CC=C2)N(C)C)NC(=O)C3=CC=C(C=C3)O
How it was run: as §1

[3] = compound: CC1=CC=C(C=C1)SC2=C3C=C(SC3=CN=C2)C(=O)N
How it was run: as §1

[4] = compound: CC1=NC(=CC=C1)C2=C(N=C(N2)C(C)(C)C)C3=CC4=NC=CN=C4C=C3
How it was run: as §1

Nexturastat A = compound: CCCCN(Cc1ccc(C(=O)NO)cc1)C(=O)Nc1ccccc1 [Nexturastat A]
How it was run: as §1

vemurafenib = compound: CCCS(=O)(=O)Nc1ccc(F)c(C(=O)c2c[nH]c3ncc(-c4ccc(Cl)cc4)cc23)c1F [vemurafenib]
How it was run: as §1

[5] = compound: CCCS(=O)(=O)Nc1ccc(F)c(C(=O)c2c[nH]c3ncc(Cl)cc23)c1F
How it was run: as §1

[6] = compound: CCCc1cc(C)[nH]c(=O)c1CNC(=O)c1cc(-c2ccnc(N3CCN(C)CC3)c2)cc2c1cnn2C(C)C
How it was run: as §1

givinostat = compound: CCN(CC)Cc1ccc2cc(COC(=O)Nc3ccc(C(=O)NO)cc3)ccc2c1 [givinostat]
How it was run: as §1

barasertib = compound: CCN(CCCOc1ccc2c(Nc3cc(CC(=O)Nc4cccc(F)c4)[nH]n3)ncnc2c1)CCOP(=O)(O)O [barasertib]
How it was run: as §1

[7] = compound: CC[C@@H]1C(=O)N(C)c2cnc(Nc3ccc(C(=O)NC4CCN(C)CC4)cc3OC)nc2N1C1CCCC1
How it was run: as §1

volasertib = compound: CC[C@@H]1C(=O)N(C)c2cnc(Nc3ccc(C(=O)N[C@H]4CC[C@H](N5CCN(CC6CC6)CC5)CC4)cc3OC)nc2N1C(C)C [volasertib]
How it was run: as §1

[8] = compound: CC[C@H](C)N1C=C(C2=C(C=C(C=C21)C3=CN=C(C=C3)N4CCNCC4)C(=O)NCC5=C(C=C(NC5=O)C)C)C
How it was run: as §1

epoxomicin = compound: CC[C@H](C)[C@@H](C(=O)N[C@@H]([C@@H](C)O)C(=O)N[C@@H](CC(C)C)C(=O)[C@]1(CO1)C)NC(=O)[C@H]([C@@H](C)CC)N(C)C(=O)C [epoxomicin]
How it was run: as §1

[9] = compound: CCn1c(C(=O)N(C2CC2)C2CC2)cc2c3c(ncn3C)c(Nc3cc(C)n(C)n3)nc21
How it was run: as §1

[10] = compound: CCn1cc(-c2ccnc3[nH]c(-c4cccc(CN(C)C)c4)cc23)c(-c2ccc(NC(=O)N(C)C)cc2)n1
How it was run: as §1

[11] = compound: CN(C)CC(=O)Nc1ccc2[nH]c(=O)c3ccccc3c2c1
How it was run: as §1

rosiglitazone = compound: CN(CCOC1=CC=C(C=C1)C[C@H]2C(=O)NC(=O)S2)C3=CC=CC=N3 (racemic) [rosiglitazone]
How it was run: as §1

[12] = compound: CN1C2=C(C3=C1C(=O)N(N=C3)CC4=CC(=CC=C4)N)SC(=C2)S(=O)C
How it was run: as §1

[13] = compound: CN1CCC(CNc2ccc3ncc(-c4cccc(OC(F)(F)F)c4)n3n2)CC1
How it was run: as §1

Chain of UniProt O95801 (O95801 whole entry, looked up): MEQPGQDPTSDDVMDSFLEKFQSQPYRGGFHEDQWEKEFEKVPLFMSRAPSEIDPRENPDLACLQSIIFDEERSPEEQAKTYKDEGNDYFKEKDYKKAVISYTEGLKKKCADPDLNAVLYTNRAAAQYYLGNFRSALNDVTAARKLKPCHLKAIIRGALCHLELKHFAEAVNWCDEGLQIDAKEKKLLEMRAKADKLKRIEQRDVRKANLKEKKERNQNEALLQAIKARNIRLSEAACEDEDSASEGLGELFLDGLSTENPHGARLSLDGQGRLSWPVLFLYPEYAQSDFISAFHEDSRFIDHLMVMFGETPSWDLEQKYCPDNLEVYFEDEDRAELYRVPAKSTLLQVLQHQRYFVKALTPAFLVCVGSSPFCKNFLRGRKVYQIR
Chain of UniProt Q9UEU0 (Q9UEU0 whole entry, looked up): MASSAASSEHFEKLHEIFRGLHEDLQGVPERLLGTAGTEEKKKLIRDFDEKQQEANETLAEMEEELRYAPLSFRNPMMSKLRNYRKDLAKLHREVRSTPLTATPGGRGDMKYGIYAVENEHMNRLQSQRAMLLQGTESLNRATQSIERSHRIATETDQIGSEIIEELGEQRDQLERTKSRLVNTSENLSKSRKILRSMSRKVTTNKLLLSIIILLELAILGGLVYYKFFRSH
Chain of UniProt Q92890 (Q92890 whole entry, looked up): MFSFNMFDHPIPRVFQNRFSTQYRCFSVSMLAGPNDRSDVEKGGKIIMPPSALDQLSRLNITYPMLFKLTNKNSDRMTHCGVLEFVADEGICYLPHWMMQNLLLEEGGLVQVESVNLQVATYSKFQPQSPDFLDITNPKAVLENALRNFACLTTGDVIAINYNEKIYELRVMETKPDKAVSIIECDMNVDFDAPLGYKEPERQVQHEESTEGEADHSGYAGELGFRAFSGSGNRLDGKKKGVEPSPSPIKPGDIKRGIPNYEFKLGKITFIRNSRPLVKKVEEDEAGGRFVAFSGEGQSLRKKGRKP
Chain of UniProt Q7Z3J2 (Q7Z3J2 whole entry, looked up): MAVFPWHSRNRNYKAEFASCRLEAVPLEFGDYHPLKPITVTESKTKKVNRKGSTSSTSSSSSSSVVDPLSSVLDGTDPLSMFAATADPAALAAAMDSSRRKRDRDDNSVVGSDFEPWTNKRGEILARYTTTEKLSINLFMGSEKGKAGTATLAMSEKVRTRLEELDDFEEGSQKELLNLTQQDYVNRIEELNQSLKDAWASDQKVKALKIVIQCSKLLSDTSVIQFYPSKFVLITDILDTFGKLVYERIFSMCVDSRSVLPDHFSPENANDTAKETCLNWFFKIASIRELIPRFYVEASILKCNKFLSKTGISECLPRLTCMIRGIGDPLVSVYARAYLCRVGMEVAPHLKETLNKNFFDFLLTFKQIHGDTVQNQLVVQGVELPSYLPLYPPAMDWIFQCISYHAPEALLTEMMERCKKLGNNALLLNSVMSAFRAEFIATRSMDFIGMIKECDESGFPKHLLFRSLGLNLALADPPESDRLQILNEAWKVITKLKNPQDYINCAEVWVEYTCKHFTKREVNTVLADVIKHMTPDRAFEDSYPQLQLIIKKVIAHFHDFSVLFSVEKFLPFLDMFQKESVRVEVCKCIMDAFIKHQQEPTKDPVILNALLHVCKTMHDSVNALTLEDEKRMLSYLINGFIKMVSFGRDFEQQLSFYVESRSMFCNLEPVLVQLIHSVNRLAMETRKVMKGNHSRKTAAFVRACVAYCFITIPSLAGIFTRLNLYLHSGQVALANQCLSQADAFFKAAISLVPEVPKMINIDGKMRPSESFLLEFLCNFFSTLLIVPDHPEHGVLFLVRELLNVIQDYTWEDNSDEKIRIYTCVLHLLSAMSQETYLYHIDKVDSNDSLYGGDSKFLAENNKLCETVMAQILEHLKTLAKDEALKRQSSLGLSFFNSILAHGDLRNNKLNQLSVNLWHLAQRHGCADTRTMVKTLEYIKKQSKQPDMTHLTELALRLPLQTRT
Chain of UniProt Q9UDW1 (Q9UDW1 whole entry, looked up): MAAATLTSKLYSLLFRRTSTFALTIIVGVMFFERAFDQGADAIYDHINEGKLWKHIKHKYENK
Chain of UniProt Q8TBZ6 (Q8TBZ6 whole entry, looked up): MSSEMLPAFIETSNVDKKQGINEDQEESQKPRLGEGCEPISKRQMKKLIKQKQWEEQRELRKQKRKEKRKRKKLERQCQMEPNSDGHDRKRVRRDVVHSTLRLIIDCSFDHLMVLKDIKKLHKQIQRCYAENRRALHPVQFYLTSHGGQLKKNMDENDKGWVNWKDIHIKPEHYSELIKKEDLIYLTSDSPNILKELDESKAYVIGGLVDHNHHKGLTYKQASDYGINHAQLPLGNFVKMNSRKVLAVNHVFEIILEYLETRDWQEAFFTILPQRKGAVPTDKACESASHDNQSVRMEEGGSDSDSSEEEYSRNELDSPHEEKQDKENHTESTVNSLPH
Chain of UniProt O43396 (O43396 whole entry, looked up): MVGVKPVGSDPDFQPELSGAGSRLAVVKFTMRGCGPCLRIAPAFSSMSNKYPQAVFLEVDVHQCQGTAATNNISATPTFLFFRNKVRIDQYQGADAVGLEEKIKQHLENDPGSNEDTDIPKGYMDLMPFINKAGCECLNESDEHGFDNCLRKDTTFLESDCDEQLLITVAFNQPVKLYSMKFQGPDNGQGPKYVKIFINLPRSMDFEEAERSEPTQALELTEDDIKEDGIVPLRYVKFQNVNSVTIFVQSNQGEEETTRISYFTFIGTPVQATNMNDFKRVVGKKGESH
Chain of UniProt Q96K49 (Q96K49 whole entry, looked up): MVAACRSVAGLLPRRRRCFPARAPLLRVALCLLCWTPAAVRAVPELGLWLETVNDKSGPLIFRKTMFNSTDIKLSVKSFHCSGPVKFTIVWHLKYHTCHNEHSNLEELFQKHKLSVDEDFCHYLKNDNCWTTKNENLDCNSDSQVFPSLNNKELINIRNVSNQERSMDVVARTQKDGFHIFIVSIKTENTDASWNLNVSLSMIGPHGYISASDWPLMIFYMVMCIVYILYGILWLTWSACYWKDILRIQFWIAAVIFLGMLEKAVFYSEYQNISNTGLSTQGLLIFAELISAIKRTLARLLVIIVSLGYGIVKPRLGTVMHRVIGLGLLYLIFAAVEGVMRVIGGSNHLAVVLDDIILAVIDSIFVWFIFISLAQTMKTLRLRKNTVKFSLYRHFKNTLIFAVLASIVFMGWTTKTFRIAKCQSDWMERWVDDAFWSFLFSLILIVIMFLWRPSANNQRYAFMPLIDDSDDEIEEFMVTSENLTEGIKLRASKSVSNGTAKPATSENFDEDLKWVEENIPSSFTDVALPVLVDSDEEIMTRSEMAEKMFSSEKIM
Chain of UniProt Q9Y3C0 (Q9Y3C0 whole entry, looked up): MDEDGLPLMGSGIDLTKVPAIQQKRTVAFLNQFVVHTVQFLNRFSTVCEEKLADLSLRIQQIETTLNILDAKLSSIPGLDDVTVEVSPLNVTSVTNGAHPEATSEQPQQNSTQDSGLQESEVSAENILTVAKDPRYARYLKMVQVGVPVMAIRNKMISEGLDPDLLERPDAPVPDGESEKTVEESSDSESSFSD
Chain of UniProt Q8N3P4 (Q8N3P4 whole entry, looked up): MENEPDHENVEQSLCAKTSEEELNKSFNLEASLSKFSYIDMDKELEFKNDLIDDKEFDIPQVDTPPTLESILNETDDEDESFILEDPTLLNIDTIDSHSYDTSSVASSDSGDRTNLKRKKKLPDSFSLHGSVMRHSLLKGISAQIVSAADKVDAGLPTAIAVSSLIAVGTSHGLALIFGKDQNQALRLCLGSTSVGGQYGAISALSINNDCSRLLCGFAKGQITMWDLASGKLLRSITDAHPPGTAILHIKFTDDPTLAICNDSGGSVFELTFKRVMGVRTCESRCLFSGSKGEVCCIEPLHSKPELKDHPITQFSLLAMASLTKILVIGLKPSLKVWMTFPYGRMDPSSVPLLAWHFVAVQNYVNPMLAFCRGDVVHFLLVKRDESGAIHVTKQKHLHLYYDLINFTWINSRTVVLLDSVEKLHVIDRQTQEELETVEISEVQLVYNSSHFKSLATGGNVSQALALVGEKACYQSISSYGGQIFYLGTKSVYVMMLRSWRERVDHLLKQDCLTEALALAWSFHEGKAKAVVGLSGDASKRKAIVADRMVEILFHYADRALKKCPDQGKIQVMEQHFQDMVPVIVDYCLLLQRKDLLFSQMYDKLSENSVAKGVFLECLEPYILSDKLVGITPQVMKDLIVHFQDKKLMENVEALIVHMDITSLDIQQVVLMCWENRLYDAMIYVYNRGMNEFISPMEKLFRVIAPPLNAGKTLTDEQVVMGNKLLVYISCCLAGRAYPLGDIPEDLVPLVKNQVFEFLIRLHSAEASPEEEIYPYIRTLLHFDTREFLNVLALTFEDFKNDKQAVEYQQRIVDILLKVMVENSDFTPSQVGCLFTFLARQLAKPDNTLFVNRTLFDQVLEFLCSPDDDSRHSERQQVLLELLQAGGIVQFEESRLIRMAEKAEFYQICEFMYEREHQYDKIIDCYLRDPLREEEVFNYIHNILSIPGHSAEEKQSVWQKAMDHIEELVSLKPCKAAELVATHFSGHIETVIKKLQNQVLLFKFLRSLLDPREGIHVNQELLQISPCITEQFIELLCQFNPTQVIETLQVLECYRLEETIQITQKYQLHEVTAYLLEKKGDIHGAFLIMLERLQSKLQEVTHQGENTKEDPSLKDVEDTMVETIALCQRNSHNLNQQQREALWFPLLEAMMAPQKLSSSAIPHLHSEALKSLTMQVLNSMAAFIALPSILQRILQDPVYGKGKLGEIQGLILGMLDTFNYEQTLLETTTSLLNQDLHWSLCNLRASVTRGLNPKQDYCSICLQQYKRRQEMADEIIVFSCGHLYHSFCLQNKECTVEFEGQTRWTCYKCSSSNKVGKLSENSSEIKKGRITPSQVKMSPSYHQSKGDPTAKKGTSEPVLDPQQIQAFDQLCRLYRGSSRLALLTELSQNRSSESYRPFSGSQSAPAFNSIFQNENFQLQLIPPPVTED
Chain of UniProt Q9P0T7 (Q9P0T7 whole entry, looked up): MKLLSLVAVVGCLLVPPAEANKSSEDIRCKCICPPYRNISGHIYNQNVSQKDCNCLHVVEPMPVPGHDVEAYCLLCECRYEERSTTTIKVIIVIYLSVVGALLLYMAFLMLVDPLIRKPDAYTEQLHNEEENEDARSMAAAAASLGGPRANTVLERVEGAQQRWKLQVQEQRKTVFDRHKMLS

Row | Target | log2 fold change [1] | log2 fold change [2] | log2 fold change [3] | log2 fold change [4] | log2 fold change (Nexturastat A) | log2 fold change (vemurafenib) | log2 fold change [5] | log2 fold change [6] | log2 fold change (givinostat) | log2 fold change (barasertib) | log2 fold change [7] | log2 fold change (volasertib) | log2 fold change [8] | log2 fold change (epoxomicin) | log2 fold change [9] | log2 fold change [10] | log2 fold change [11] | log2 fold change (rosiglitazone) | log2 fold change [12] | log2 fold change [13]
1 | TMEM87B (UniProt Q96K49) | -0.018 | -0.013 | 0.112 | -0.008 | -0.059 | -0.048 | -0.028 | 0.008 | -0.063 | 0.048 | -0.088 | -0.148 | 0.092 | 0.018 | 0.002 | -0.103 | -0.016 | 0 | -0.143 | -0.436 (active)
2 | VTI1B (UniProt Q9UEU0) | -0.038 | 0.006 | -0.008 | -0.014 | 0.036 | -0.03 | 0.009 | -0.034 | -0.04 | -0.007 | -0.028 | -0.066 | -0.037 | -0.057 | 0.036 | -0.018 | -0.009 | 0.006 | 0.018 | -0.331 (active)
3 | TTC4 (UniProt O95801) | 0.051 | -0.066 | 0.032 | 0.046 | 0.052 | 0.059 | 0.106 | 0.013 | -0.015 | 0.072 | -0.173 | -0.316 (active) | 0.103 | 0.054 | -0.025 | -0.039 | 0.061 | 0.052 | -0.02 | -0.11
4 | WBP4 (UniProt O75554) | 0.105 | 0.044 | 0.057 | -0.036 | -0.047 | 0.022 | 0.011 | 0 | -0.043 | -0.022 | -0.004 | -0.045 | 0.003 | 0.069 | 0.025 | -0.089 | -0.036 | -0.038 | -0.058 | 0.218
5 | UFD1 isoform 1 (UniProt Q92890) | 0.02 | -0.025 | 0.037 | 0.106 | 0.015 | 0 | 0.018 | -0.015 | 0.032 | -0.011 | -0.009 | 0.021 | 0.008 | 0.063 | -0.021 | 0.063 | 0.003 | 0.008 | -0.045 | -0.015
6 | UQCR10 (UniProt Q9UDW1) | 0.103 | -0.086 | 0.069 | -0.014 | -0.049 | -0.042 | -0.018 | 0.007 | -0.05 | -0.042 | 0.093 | -0.102 | -0.031 | 0.005 | 0.088 | -0.112 | 0.008 | 0.017 | -0.016 | 0.177
7 | XPNPEP1 isoform 3 (UniProt Q9NQW7) | 0.014 | -0.024 | 0.023 | 0.036 | -0.014 | 0 | 0.021 | -0.01 | 0.042 | 0.016 | 0.027 | 0.049 | 0.018 | -0.024 | 0 | -0.043 | 0.051 | 0.028 | -0.064 | -0.076
8 | UBR2 (UniProt Q8IWV8) | 0.079 | -0.08 | 0.048 | -0.03 | 0.078 | 0.029 | 0.037 | -0.038 | 0.192 | 0.046 | 0.046 | -0.104 | -0.004 | 0.196 | -0.026 | -0.039 | -0.076 | 0.063 | 0.114 | -0.063
9 | TRMT10A (UniProt Q8TBZ6) | 0.006 | -0.004 | 0.063 | 0.031 | -0.079 | 0.014 | -0.017 | -0.011 | -0.004 | -0.019 | 0.016 | -0.013 | 0.033 | 0.003 | -0.026 | -0.037 | 0.047 | 0.034 | -0.135 | -0.075
10 | TXNIP (UniProt Q9H3M7) | -0.04 | 0.003 | -0.115 | 0.034 | 0.177 | -0.005 | -0.079 | 0.001 | -0.06 | 0.033 | 0.112 | 0.021 | 0.053 | 0.054 | 0.212 | -0.066 | -0.026 | 0.036 | -0.07 | -0.793 (active)
11 | TMEM214 (UniProt Q6NUQ4) | -0.038 | -0.054 | 0.023 | 0.007 | 0.062 | 0.046 | 0.065 | 0 | 0.021 | -0.03 | -0.023 | -0.246 (active) | 0.075 | 0.032 | -0.056 | -0.023 | 0.008 | 0.046 | 0.004 | 0.148
12 | WASHC3 (UniProt Q9Y3C0) | 0.011 | 0.015 | 0.049 | -0.008 | -0.051 | 0.005 | -0.006 | -0.08 | 0.004 | 0.017 | -0.015 | -0.066 | -0.058 | 0.067 | -0.025 | 0.007 | -0.002 | 0.026 | -0.03 | -0.245 (active)
13 | TMEM9 (UniProt Q9P0T7) | -0.024 | -0.041 | 0.057 | -0.008 | 0 | 0.028 | 0.091 | -0.062 | 0.039 | 0.019 | -0.112 | -0.07 | -0.05 | 0.296 (active) | -0.018 | 0.015 | 0.004 | -0.157 | -0.015 | -0.007
14 | VPS35L (UniProt Q7Z3J2) | 0.024 | -0.031 | -0.052 | -0.022 | 0.05 | 0.003 | 0.049 | 0.086 | 0.03 | 0.07 | 0.021 | -0.365 (active) | -0.038 | 0.003 | -0.014 | 0.071 | 0.005 | 0.072 | -0.076 | -0.099
15 | TXNL1 (UniProt O43396) | 0.02 | -0.105 | 0.007 | 0.098 | 0.117 | 0.037 | 0.079 | 0.015 | 0.114 | 0.045 | -0.104 | -0.163 | 0.044 | 0.295 (active) | -0.018 | -0.031 | 0.027 | 0.01 | -0.018 | 0.011
16 | VPS8 (UniProt Q8N3P4) | -0.011 | -0.003 | -0.034 | 0.058 | 0.032 | 0.048 | 0.126 | -0.04 | 0.014 | 0.028 | -0.087 | -0.647 (active) | 0.079 | -0.015 | -0.068 | -0.038 | 0.001 | 0.118 | -0.023 | -0.332 (active)
